{
  "source": "ChEMBL document CHEMBL3988442",
  "about": "“University of Dundee, Small-Polar-MMV Screening Library” (2021)",
  "test_system": "Trypanosoma brucei",
  "assay": "Trypanosoma brucei 72 hour study",
  "assay_type": "functional, organism-based",
  "design": "scale not given: in the data most compounds retested in dose-response had high values",
  "note": "The whole screen tested about 66,000 compounds, of which about 960 (1.5%) showed an effect of 50% or more. Only a selection was taken, and strong results are over-represented in it overall.",
  "data": [
    {"smiles": "Cn1ccc(CN2CCC3(CCCN3CC3CC3)CC2)n1.O=C(O)C(F)(F)F.O=C(O)C(F)(F)F", "values": [
      {"measurement": "Percent Effect", "setting": "30.3 µM, […]", "value": -89.65, "unit": "%"}
    ]},
    {"smiles": "Cc1c[nH]nc1C1CCCN1Cc1ccncc1", "note": "(stereo not drawn)", "values": [
      {"measurement": "Percent Effect", "setting": "30.3 µM, […]", "value": -23.61, "unit": "%"}
    ]},
    {"smiles": "COc1ccc(CN2CCCCC2c2n[nH]cc2-c2cc(C)no2)cc1.Cl", "note": "(stereo not drawn)", "values": [
      {"measurement": "Percent Effect", "setting": "30.3 µM, […]", "value": 57.52, "unit": "%"}
    ]},
    {"smiles": "CN(C)C(=O)N1CCC2(CC1)CCN(Cc1ccccn1)C2=O.O=C(O)C(F)(F)F", "values": [
      {"measurement": "Percent Effect", "setting": "30 µM, 30.03 µM", "value": 7.411, "unit": "%"}
    ]},
    {"smiles": "Cc1noc(C(C)N2CCN(CCC(=O)N3CCOCC3)CC2)n1", "note": "(stereo not drawn)", "values": [
      {"measurement": "Percent Effect", "setting": "30 µM, 30.03 µM", "value": -18.56, "unit": "%"}
    ]},
    {"smiles": "CC(C)(C)c1ccc(C(=O)C2CCCN(C(=O)CNS(C)(=O)=O)C2)cc1", "note": "(stereo not drawn)", "values": [
      {"measurement": "Percent Effect", "setting": "30.3 µM, […]", "value": -41.24, "unit": "%"}
    ]},
    {"smiles": "Cn1ccnc1-c1nc(NC2CCCC2)ncc1-c1cccc(F)c1", "values": [
      {"measurement": "Percent Effect", "setting": "30.3 µM, […]", "value": 20.44, "unit": "%"}
    ]},
    {"smiles": "COc1ccccc1CC1CCCN(CCN2CCOC2=O)C1", "note": "(stereo not drawn)", "values": [
      {"measurement": "Percent Effect", "setting": "30.3 µM, […]", "value": 99.68, "unit": "%"}
    ]},
    {"smiles": "CCN1c2ccc(-c3cncn3CCCn3ccnc3C)cc2CC1C.Cl", "note": "(stereo not drawn)", "values": [
      {"measurement": "Percent Effect", "setting": "30.3 µM, […]", "value": 7.904, "unit": "%"}
    ]},
    {"smiles": "COc1cc(CCC(=O)N2CCC(c3cc4nccnc4[nH]3)CC2)on1", "values": [
      {"measurement": "Percent Effect", "setting": "30.3 µM, […]", "value": 60.69, "unit": "%"}
    ]},
    {"smiles": "Fc1cccc(N2CCCC3(CN(Cc4ccco4)CCO3)C2)c1.O=C(O)C(F)(F)F.O=C(O)C(F)(F)F", "note": "(stereo not drawn)", "values": [
      {"measurement": "Percent Effect", "setting": "30.3 µM, […]", "value": 99.09, "unit": "%"}
    ]},
    {"smiles": "CCC(=O)N1CCN(C(=O)CCn2cc(Cl)cn2)[C@H]2CS(=O)(=O)C[C@H]21", "values": [
      {"measurement": "Percent Effect", "setting": "30 µM, 30.03 µM", "value": 35.1, "unit": "%"}
    ]},
    {"smiles": "Cc1cc(C2CCCN2Cc2ccn(C)c(=O)c2)on1", "note": "(stereo not drawn)", "values": [
      {"measurement": "Percent Effect", "setting": "30.3 µM, […]", "value": 6.831, "unit": "%"}
    ]},
    {"smiles": "CC(C)c1nc(CNC2CCN(S(C)(=O)=O)CC2)cs1", "values": [
      {"measurement": "Percent Effect", "setting": "30.3 µM, […]", "value": -4.773, "unit": "%"}
    ]},
    {"smiles": "CC(C)Cn1ccc2c(NC(=O)c3n[nH]c4c3CCC4)cccc21", "values": [
      {"measurement": "Percent Effect", "setting": "30 µM, 30.03 µM", "value": 8.967, "unit": "%"}
    ]},
    {"smiles": "CCc1nc(C2CCCN2C(=O)c2cc[nH]n2)no1", "note": "(stereo not drawn)", "values": [
      {"measurement": "Percent Effect", "setting": "10 µM", "value": -9.958, "unit": "%"},
      {"measurement": "Percent Effect", "setting": "30.3 µM, […]", "value": 8.971, "unit": "%"}
    ]},
    {"smiles": "O=C(NCc1ccco1)N1CCC(n2ccc(C(F)(F)F)n2)CC1", "values": [
      {"measurement": "Percent Effect", "setting": "30 µM, 30.03 µM", "value": -15.14, "unit": "%"}
    ]},
    {"smiles": "O=C(O)C(F)(F)F.c1coc(CN2CC[C@H]3O[C@@H](COCC4CC4)CC[C@H]32)c1", "values": [
      {"measurement": "Percent Effect", "setting": "30 µM, 30.03 µM", "value": -38.88, "unit": "%"}
    ]},
    {"smiles": "Cc1nc(CN2C(=O)CC[C@@H]3[C@H]2CCN3C2CCOCC2)cs1.O=C(O)C(F)(F)F", "values": [
      {"measurement": "Percent Effect", "setting": "30 µM, 30.03 µM", "value": -42.08, "unit": "%"}
    ]},
    {"smiles": "CC(=O)N1CCC2(CC1)CCN(C(=O)c1cccc(C(F)(F)F)c1)C2", "values": [
      {"measurement": "Percent Effect", "setting": "30 µM, 30.03 µM", "value": 38.42, "unit": "%"}
    ]},
    {"smiles": "Cc1nccc(NCc2cncc3c2CCN(CC2CC2)C3)n1.Cl.Cl", "values": [
      {"measurement": "Percent Effect", "setting": "30.3 µM, […]", "value": -82.02, "unit": "%"}
    ]},
    {"smiles": "COc1cccc(S(=O)(=O)CCN2CCN(CC(F)F)CC2)c1", "values": [
      {"measurement": "Percent Effect", "setting": "30.3 µM, […]", "value": 100.9, "unit": "%"}
    ]},
    {"smiles": "COCCN1CCN(CCS(=O)(=O)c2cccc(OC)c2)CC1", "values": [
      {"measurement": "Percent Effect", "setting": "30.3 µM, […]", "value": -9.149, "unit": "%"}
    ]},
    {"smiles": "COc1cccc(S(=O)(=O)CCN2CCN(CCO)CC2)c1", "values": [
      {"measurement": "Percent Effect", "setting": "30.3 µM, […]", "value": 19.12, "unit": "%"}
    ]},
    {"smiles": "O=C(NCC1CC1)[C@@H]1CCO[C@@H]2CCN(Cc3ccsc3)C[C@H]21.O=C(O)C(F)(F)F", "values": [
      {"measurement": "Percent Effect", "setting": "30.3 µM, […]", "value": -183.8, "unit": "%"}
    ]},
    {"smiles": "O=C1CC(c2ccccc2)c2c(c(C(=O)O)cn2-c2ccccc2)N1", "note": "(stereo not drawn)", "values": [
      {"measurement": "Percent Effect", "setting": "30 µM, 30.03 µM", "value": -0.2399, "unit": "%"}
    ]},
    {"smiles": "O=C1CC(c2cccc(O)c2)c2c(c(C(=O)O)cn2-c2ccccc2)N1", "note": "(stereo not drawn)", "values": [
      {"measurement": "Percent Effect", "setting": "30 µM, 30.03 µM", "value": 55.14, "unit": "%"}
    ]},
    {"smiles": "O=C1CC(c2ccc(O)cc2)c2c(c(C(=O)O)cn2-c2ccccc2)N1", "note": "(stereo not drawn)", "values": [
      {"measurement": "Percent Effect", "setting": "30 µM, 30.03 µM", "value": -5.69, "unit": "%"}
    ]},
    {"smiles": "CC(=O)N1CCC2(CCN(C(=O)c3cccc(C(F)(F)F)c3)CC2)C1", "values": [
      {"measurement": "Percent Effect", "setting": "30 µM, 30.03 µM", "value": -21.66, "unit": "%"}
    ]},
    {"smiles": "Cc1ccc(NC(=O)Cn2cc(I)cn2)cc1C", "values": [
      {"measurement": "Percent Effect", "setting": "30 µM, 30.03 µM", "value": -62.87, "unit": "%"}
    ]},
    {"smiles": "COC(=O)CNC(=O)CCc1cc(Cl)cs1", "values": [
      {"measurement": "Percent Effect", "setting": "30 µM, 30.03 µM", "value": 30.07, "unit": "%"}
    ]},
    {"smiles": "CC(C)NC(=O)CCNC(=O)CCc1cc(Cl)cs1", "values": [
      {"measurement": "Percent Effect", "setting": "30 µM, 30.03 µM", "value": 67.45, "unit": "%"}
    ]},
    {"smiles": "CC(C)NC(=O)CCNC(=O)CCc1cc(Br)cs1", "values": [
      {"measurement": "Percent Effect", "setting": "30 µM, 30.03 µM", "value": -16.2, "unit": "%"}
    ]},
    {"smiles": "CC(C)CN1C(=O)C2(CCN(Cc3ccc(F)cc3)C2)c2ccccc21", "note": "(stereo not drawn)", "values": [
      {"measurement": "Percent Effect", "setting": "30.3 µM, […]", "value": 100.2, "unit": "%"}
    ]},
    {"smiles": "CC(C)CN1C(=O)C2(CCN(Cc3ccoc3)C2)c2ccccc21.O=C(O)C(F)(F)F", "note": "(stereo not drawn)", "values": [
      {"measurement": "Percent Effect", "setting": "30.3 µM, […]", "value": -10.51, "unit": "%"}
    ]},
    {"smiles": "Cc1ccc(CN2CCC3(C2)C(=O)N(CC(C)C)c2ccccc23)s1", "note": "(stereo not drawn)", "values": [
      {"measurement": "Percent Effect", "setting": "30 µM, 30.03 µM", "value": -8.12, "unit": "%"}
    ]},
    {"smiles": "COCCN1CCC2(CC1)CC(NC(=O)COC)c1ccccc1O2.O=C(O)C(F)(F)F", "note": "(stereo not drawn)", "values": [
      {"measurement": "Percent Effect", "setting": "30.3 µM, […]", "value": -14.34, "unit": "%"}
    ]},
    {"smiles": "CN(C)C(=O)c1n[nH]c2c1CN(CC1CCC1)C2.O=C(O)C(F)(F)F.O=C(O)C(F)(F)F", "values": [
      {"measurement": "Percent Effect", "setting": "30.3 µM, […]", "value": -41.36, "unit": "%"}
    ]},
    {"smiles": "CC(C)CC(=O)N1C[C@@H]2CCN(c3ncccn3)C[C@@H]2C1.O=C(O)C(F)(F)F", "values": [
      {"measurement": "Percent Effect", "setting": "30.3 µM, […]", "value": -27.97, "unit": "%"}
    ]},
    {"smiles": "Cc1cnc(C(=O)N2C[C@H]3CN(Cc4nccs4)C[C@H]3C2)cn1", "values": [
      {"measurement": "Percent Effect", "setting": "30 µM, 30.03 µM", "value": -50.26, "unit": "%"}
    ]},
    {"smiles": "O=C(N1CCCC1)N1Cc2nccn2CC(COc2cccnc2)C1.O=C(O)C(F)(F)F", "note": "(stereo not drawn)", "values": [
      {"measurement": "Percent Effect", "setting": "30.3 µM, […]", "value": -5.824, "unit": "%"}
    ]},
    {"smiles": "O=C(NCCNc1ccccn1)N1CCSCC1", "values": [
      {"measurement": "Percent Effect", "setting": "30 µM, 30.03 µM", "value": -32.01, "unit": "%"}
    ]},
    {"smiles": "CC1(C)CN(C(=O)NCCc2ccn(-c3ccccc3)n2)CCO1", "values": [
      {"measurement": "Percent Effect", "setting": "30 µM, 30.03 µM", "value": -25.69, "unit": "%"}
    ]},
    {"smiles": "O=C(NCc1nn(-c2ccccc2)c2c1CCC2)N1CCSCC1", "values": [
      {"measurement": "Percent Effect", "setting": "30 µM, 30.03 µM", "value": -15.48, "unit": "%"}
    ]},
    {"smiles": "CCC(C(=O)NCCc1ccn(-c2ccccc2)n1)N1CCCC1=O", "note": "(stereo not drawn)", "values": [
      {"measurement": "Percent Effect", "setting": "30 µM, 30.03 µM", "value": -6.42, "unit": "%"}
    ]},
    {"smiles": "O=C(NCCc1ccn(-c2ccccc2)n1)N1CCC1", "values": [
      {"measurement": "Percent Effect", "setting": "30 µM, 30.03 µM", "value": 105.4, "unit": "%"}
    ]},
    {"smiles": "O=C(NCCc1ccn(-c2ccccc2)n1)N1CCSCC1", "values": [
      {"measurement": "Percent Effect", "setting": "10 µM", "value": 92.88, "unit": "%"}
    ]}
  ]
}
